# “And” between values parts separate entries of the source, which are not always exact repeats. Equal values may be shown once. Among all 290,000 compounds or so, about 4,200 (1.4%) were called active. This is one part of a sample in which actives are shown more often than they occur.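 The calls were made as follows: active = binding response more than 3 SD above or below the average of its plate-row segment, actives on both sides; inconclusive = wells at one plate position flagged as instrument error; inactive = the rest.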 More than one record can exist for a structure, and the calls need not agree.
# Target: Mitogen-activated protein kinase kinase kinase 3 (Homo sapiens) (UniProt Q99759)
# Sequence (Q99759 whole entry, looked up): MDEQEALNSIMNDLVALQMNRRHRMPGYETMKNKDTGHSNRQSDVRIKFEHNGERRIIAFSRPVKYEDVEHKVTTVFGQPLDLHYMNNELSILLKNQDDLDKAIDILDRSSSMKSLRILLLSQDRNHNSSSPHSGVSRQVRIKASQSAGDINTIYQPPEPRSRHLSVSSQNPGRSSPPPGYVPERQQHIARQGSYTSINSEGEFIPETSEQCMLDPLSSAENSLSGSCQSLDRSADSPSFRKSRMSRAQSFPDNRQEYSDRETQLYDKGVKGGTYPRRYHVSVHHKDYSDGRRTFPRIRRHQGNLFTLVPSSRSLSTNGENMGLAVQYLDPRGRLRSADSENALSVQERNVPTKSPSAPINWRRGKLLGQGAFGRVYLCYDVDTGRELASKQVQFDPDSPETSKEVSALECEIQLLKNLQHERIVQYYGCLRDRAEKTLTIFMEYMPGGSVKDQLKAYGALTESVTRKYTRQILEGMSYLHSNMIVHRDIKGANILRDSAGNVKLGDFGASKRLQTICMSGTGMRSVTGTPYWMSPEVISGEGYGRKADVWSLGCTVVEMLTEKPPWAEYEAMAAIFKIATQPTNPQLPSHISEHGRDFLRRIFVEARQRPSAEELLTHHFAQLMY
# Assay: modulators of MEKK3-MEK5 PB1 binding, primary screen, biochemical, wildtype MEKK3, multiplex bead flow cytometry, Alexa488-MEK5 (AID 1529);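 also: Alexa488 bead fluorescence after subtracting the streptavidin-only scavenger bead signal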
# Settings: bead-based flow cytometry, Alexa488-MEK5 binding to MEKK3; at 10 µM; actives lie on both sides; 0 = blocked by unlabeled MEK5, 100 = vehicle
row,SMILES,binding response (% of control)
1,CCCCC(CC)CNCc1cccn1CCN1CCOCC1 (stereo unspecified),100% (inactive)
2,CCNC(=O)c1cnn(-c2ccccc2)c1-c1ccccc1,103% (inactive)
3,CCC(CC)COC(=O)C1=C(C)NC(=O)NC1c1ccc([N+](=O)[O-])cc1 (stereo unspecified),105% (inactive)
4,O=C(NC1CCCCCC1)c1cccnc1Sc1ccc(Cl)cc1,91% (inactive)
5,COc1cc(/C=N/NC(=O)Cc2ccccc2)cc(OC)c1OC,98% (inactive)
6,COc1ccc(S(=O)(=O)Nc2ccccc2C(=O)N2CCCC2)cc1C,104% (inactive)
7,CC(=O)Nc1cccc(Oc2cc(C#N)c(C#N)cc2N2CCOCC2)c1,97% (inactive)
8,O=C(Nc1ccc(Cl)cc1)Nc1ccc(C(=O)N2CCOCC2)cc1,103% (inactive)
9,CCOC(=O)c1ccc(NC(=O)CNC(=O)c2ccco2)cc1,108% (inactive)
10,O=S(=O)(c1ccccc1)c1nc(Cc2ccccc2)oc1N1CCOCC1,98% (inactive)
11,Cc1ccc(C(=O)N2CCN(C(=O)N3CCOCC3)CC2)cc1,107% (inactive)
12,O=C(CCCO)N/N=C/c1cc(Br)ccc1O,129% (active)
13,COc1ccccc1C(=O)Nn1c(-c2cccs2)nc2ccccc2c1=O,111% (inactive)
14,COC(=O)c1c(NC(=O)COC(=O)[C@@H](NS(=O)(=O)c2ccccc2)C(C)C)sc2c1CCC2,2% [inhibitor] (active)
15,CCOc1ccccc1NC(=S)N1CCN(c2cccc(C)c2C)CC1,102% (inactive)
16,CCn1cc(CN2CCC(C(=O)Nc3cccc(-c4cccc(Cl)c4)c3)CC2)c(C)n1,107% (inactive)
17,O=C(CN(C(=O)c1csnn1)c1ccc(Br)cc1)NC1CCCC1,101% (inactive)
18,COc1cc(C)nc(N2CCCC(C(=O)NCC(C)C)C2)n1 (stereo unspecified),130% (active)
19,Cc1ccc(Nc2nc(CSc3nnc(-c4ccncc4)n3-c3ccccc3C)cs2)cc1,138% (active)
20,Fc1ccc2c(c1)C(c1cccnc1)=NNC(c1cccs1)=N2,107% (inactive)
21,COc1ccc(N2CCN(C(=O)CN3C(=O)COc4ccccc43)CC2)cc1,101% (inactive)
22,Cc1ccccc1-c1ccc(Nc2ccc(C(=O)N3CCOCC3)cc2)nn1,79% [inhibitor] (active)
23,COCCCNC(=S)N(CCN(C)C)Cc1cc2cc3c(cc2[nH]c1=O)OCCO3,101% (inactive)
24,CCOC(=O)CNC(=O)CSc1nc2cccnc2n1CC,127% (active)

row,SMILES,binding response (% of control)
1,Brc1ccccc1C1N=C(c2ccccc2)NO1 (stereo unspecified),103% (inactive)
2,CCn1cc(S(=O)(=O)c2cccc(C)c2)c(=O)c2cc(F)c(N3CCN(C)CC3)cc21,101% (inactive)
3,COC(=O)c1cc(NC(=O)c2cc(C(C)(C)C)nn2Cc2cccc(C)c2)ccc1N1CCOCC1,134% (active)
4,Cc1ccc(OC(=O)CCC(=O)Nc2ccc(Br)cc2)cc1,94% (inactive)
5,C(=N\N1CCN(c2ccccn2)CC1)/C1=C(N2CCOCC2)C(=C/c2ccccc2)/CC1,102% (inactive)
6,CCOC(=O)/C=C/c1ccc(C(F)(F)F)cc1S(=O)(=O)NC(C)(C)C,100% (inactive)
7,COc1ccc(C)cc1NC(=O)CN(C)S(=O)(=O)c1ccc2c(c1)n(C)c(=O)c(=O)n2C,101% (inactive)
8,Cc1[nH]c2ccccc2c1C(=O)COC(=O)c1c(-c2ccccc2)noc1C,108% (inactive)
9,C/C(=N\NC(=O)CNC(=O)C(c1ccccc1)c1ccccc1)c1ccc(C)cc1,130% (active)
10,COc1ccc(/C=C/c2c(-c3cccc(C)c3)oc3ccc(-c4ccc5c(c4)OCO5)cc23)cc1,94% (inactive)
11,CCC(=C/c1sc2ccc3ccccc3c2[n+]1C)/C=C1\Sc2ccc3ccccc3c2N1C,23% [inhibitor] (active)
12,COc1cc(C(C)=O)ccc1OC(=O)CN1C(=O)c2ccccc2C1=O,102% (inactive)
13,O=C(OCc1cc(Cl)ccc1OC(F)F)c1cccnc1,146% (active)
14,O=C(Cc1ccccc1)NNS(=O)(=O)c1ccc([N+](=O)[O-])cc1,95% (inactive)
15,CC1CCCC(C)N1C(=O)CSc1nnnn1C1CCCC1 (stereo unspecified),101% (inactive)
16,Clc1cccc(Cl)c1OCCOCCNCc1ccccc1,102% (inactive)
17,Cc1occc(=O)c1OCc1c(Cl)cccc1Cl,102% (inactive)
18,COC(=O)c1c(C)cc(O)c(C)c1O,102% (inactive)
19,Cn1cccc1/C=N/NC(=O)CNc1cccc2ccccc12,103% (inactive)
20,COc1ccccc1NC(=S)N1CCN(C(c2ccccc2)c2ccccc2)CC1,102% (inactive)
21,CCSc1nnc(SCC(=O)NNC(=O)c2ccccc2F)s1,101% (inactive)
22,Cc1ccccc1OCC(=O)Nc1ccc(S(=O)(=O)N2CCOCC2)cc1,95% (inactive)
23,Cc1cnc(NC(=O)Cn2cnc3c2c(=O)n(C)c(=O)n3C)s1,136% (active)
24,CC(C)c1cc(C(N)=O)c(NC(=O)c2cccc(COc3ccc(Br)cc3)c2)s1,104% (inactive)

row,SMILES,binding response (% of control)
1,C=C(C)CNC(=O)c1ccc(OC2CCN(C(=O)COC)CC2)cc1,105% (inactive)
2,CC(=O)N(C)c1ccc(NC(=O)C(F)(F)F)cc1,2% [inhibitor] (active)
3,CC(C)CC(=O)NC(=S)Nc1ccc(F)cc1F,117% (inactive)
4,N#C/C(=C\c1ccccc1C(F)(F)F)C(=O)Nc1ccccc1F,97% (inactive)
5,COc1ccc(C#Cc2c(-c3ccc(OC)cc3)oc3ccc(-c4ccc5c(c4)OCO5)cc23)cc1,95% (inactive)
6,CCOC(=O)c1cc2c(ccn2C)n1CC(=O)N1CCC(C)CC1,111% (inactive)
7,Cc1ccc(-c2nnc(CN3CCN(C)CC3)o2)cc1,112% (inactive)
8,COC(=O)CCNC(=O)c1ccc2[nH]c(C)c(C)c2c1,102% (inactive)
9,c1ccc(-n2nnnc2-c2cccnc2)cc1,108% (inactive)
10,COC(C[C@@H]1O[C@@H]1C(=O)[C@@H](C)OCc1ccccc1)OC,102% (inactive)
11,CS(=O)(=O)Nc1ccc(C2=NN(S(C)(=O)=O)C(c3cccs3)C2)cc1 (stereo unspecified),10% [inhibitor] (active)
12,COCCNc1ccc(-c2n[nH]c(=O)c3ccccc23)cc1[N+](=O)[O-],103% (inactive)
13,O=C1Nc2ccc(Br)cc2/C1=N/N=C/C1=C(N2CCOCC2)C(=C\c2ccccc2)/CC1,45% [inhibitor] (active)
14,CN(Cc1ccccc1Cl)C(=O)C1CCC(=O)N(CCc2cccc(F)c2)C1 (stereo unspecified),102% (inactive)
15,CSCCC(Nc1ccc(S(=O)(=O)N2CCOCC2)cc1[N+](=O)[O-])C(=O)OCC(=O)N(C(C)C)C(C)C (stereo unspecified),98% (inactive)
16,Cc1c(Cl)cccc1NC(=O)[C@@]1(CC(=O)O)CC(/C=C/c2ccccc2)=NO1,96% (inactive)
17,COc1ccc(N(CC(=O)N2CCCCCC2)S(=O)(=O)c2ccccc2)cc1,102% (inactive)
18,O=Cc1ccc(Oc2cccc(C(F)(F)F)c2)nc1,98% (inactive)
19,FC(F)(F)c1nnc2c3ccccc3c(Cl)nn12,107% (inactive)
20,C=C(C)C1CC=C(C)/C(=N\NC(=O)CNc2ccccc2OC)C1 (stereo unspecified),128% (active)
21,Cc1ccc(-c2noc(C3CCCN(C(=O)c4cccc(Cl)c4)C3)n2)o1 (stereo unspecified),99% (inactive)
22,O=C1N[C@H](Cc2ccccc2)C(=O)N[C@H]1Cc1cn(S(=O)(=O)c2ccccc2)c2ccccc12,106% (inactive)
23,CN(C(=O)c1cc2c(=O)n3ccccc3nc2s1)C1CCCCC1,100% (inactive)
24,CCOC(=O)CNC(=O)CSc1nnc(COc2ccc(Cl)cc2)n1CC,96% (inactive)

row,SMILES,binding response (% of control)
1,COCc1cc(C)nc2sc(C(=O)NC3CCCCC3)c(N)c12,101% (inactive)
2,Cc1cccc(OCCC(=O)Nc2ccccc2C(N)=O)c1,104% (inactive)
3,COC(=O)CCc1sc(Nc2ccc(Br)cc2)nc1-c1ccc(OC)cc1,136% (active)
4,O=C(c1cnn(-c2ccc(Cl)cc2)c1)c1ccccc1O,129% (active)
5,CCCOc1ccc(Cl)cc1Nc1nc(NCCO)nc(N2CCCC2)n1,108% (inactive)
6,CCOC(=O)c1cn[nH]c1NC(=S)Nc1ccccc1,93% (inactive)
7,CCOC(=O)N1CCN(C(=O)CNC(=O)Cc2ccc(Cl)cc2)CC1,99% (inactive)
8,CCCN1CCn2c3c(c4cc(Br)ccc42)CCCC31 (stereo unspecified),96% (inactive)
9,Cc1ccc(CNC(=O)Cn2c(=O)c3sccc3n(Cc3cccc([N+](=O)[O-])c3)c2=O)cc1,141% (active)
10,COc1cccc(NC(=O)CCc2nnc3ccc(N4CCC(C)CC4)nn23)c1,98% (inactive)
11,C=C1CCN([C@@H](Cc2ccccc2)C(=O)N2CCOCC2)S(=O)(=O)c2ccccc21,105% (inactive)
12,C=CCn1c(P(C)(=O)O)nc2ccccc21,138% (active) and 103% (inactive)
13,COc1ccc(S(=O)(=O)NC(C)c2ccccc2)cc1C(=O)N1CCCCC1 (stereo unspecified),103% (inactive)
14,Cc1c(CN2CC[C@@H](N3CCN(c4ccccn4)CC3)[C@H](O)C2)[nH]c2ccc(F)cc12,104% (inactive)
15,Cc1ccc(S(=O)(=O)NCC(C)NS(C)(=O)=O)cc1 (stereo unspecified),97% (inactive)
16,COc1ccccc1CNC(=O)c1ccc(N(C)S(=O)(=O)c2ccc(C)cc2)cc1,96% (inactive)
17,Cc1ccc(-c2ccc(/C=C(\C#N)C(N)=S)o2)c([N+](=O)[O-])c1,100% (inactive)
18,COc1ccc(C(=O)NCC(=O)N/N=C/c2ccc([N+](=O)[O-])o2)cc1OC,133% (active)
19,O=c1c2ccccc2c(-c2ccc(Br)cc2)nn1Cc1ccccc1,109% (inactive)
20,Cc1ccc(NC(=O)COc2ccc(/C=C3/NC(=O)NC3=O)cc2)cc1,99% (inactive)
21,Cc1nc2ccccc2nc(C)c1=NOCc1ccc(Cl)cc1Cl,98% (inactive)
22,COc1ccccc1/C=C1\SC(=O)N(CCC(=O)N(C)C2CCS(=O)(=O)C2)C1=O (stereo unspecified),98% (inactive)
23,O=C(O)C(c1ccccc1)N1C(=O)/C(=C\c2ccc(-c3cccc(Cl)c3)o2)SC1=S (stereo unspecified),96% (inactive)
24,CCNS(=O)(=O)c1ccc(CCC(=O)N2CCN(c3cc(Cl)ccc3C)CC2)cc1,103% (inactive)
